Compound activity from PubChem BioAssay.
Shown are actives, neighbours in structure and some others; about 3.3% of the full set was active somewhere.
KCC2 mod: KCC2 cotransporter modulators, thallium flux, primary screen, cell-based, HEK293 KCC2, FluoZin-2 fluorescence, MLSMR; B-score of Tl+ flux slope (higher = more flux/activation; lower = inhibition) at 10 µM; Solute carrier family 12 member 5 (Homo sapiens), Q9H2X9; 190,000 tested, 2.2% active; KCC2 cells, thallium flux FluoZin-2 fluorescence; AID 1456, 2008;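 active = thallium flux slope and its plate-corrected score both differing from the plate sample mean at a set confidence after two filtering rounds, in either direction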;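 note: slope of fluorescence scaled to starting intensity during 10 to 20 s after thallium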
Target sequence (Q9H2X9 whole entry, looked up): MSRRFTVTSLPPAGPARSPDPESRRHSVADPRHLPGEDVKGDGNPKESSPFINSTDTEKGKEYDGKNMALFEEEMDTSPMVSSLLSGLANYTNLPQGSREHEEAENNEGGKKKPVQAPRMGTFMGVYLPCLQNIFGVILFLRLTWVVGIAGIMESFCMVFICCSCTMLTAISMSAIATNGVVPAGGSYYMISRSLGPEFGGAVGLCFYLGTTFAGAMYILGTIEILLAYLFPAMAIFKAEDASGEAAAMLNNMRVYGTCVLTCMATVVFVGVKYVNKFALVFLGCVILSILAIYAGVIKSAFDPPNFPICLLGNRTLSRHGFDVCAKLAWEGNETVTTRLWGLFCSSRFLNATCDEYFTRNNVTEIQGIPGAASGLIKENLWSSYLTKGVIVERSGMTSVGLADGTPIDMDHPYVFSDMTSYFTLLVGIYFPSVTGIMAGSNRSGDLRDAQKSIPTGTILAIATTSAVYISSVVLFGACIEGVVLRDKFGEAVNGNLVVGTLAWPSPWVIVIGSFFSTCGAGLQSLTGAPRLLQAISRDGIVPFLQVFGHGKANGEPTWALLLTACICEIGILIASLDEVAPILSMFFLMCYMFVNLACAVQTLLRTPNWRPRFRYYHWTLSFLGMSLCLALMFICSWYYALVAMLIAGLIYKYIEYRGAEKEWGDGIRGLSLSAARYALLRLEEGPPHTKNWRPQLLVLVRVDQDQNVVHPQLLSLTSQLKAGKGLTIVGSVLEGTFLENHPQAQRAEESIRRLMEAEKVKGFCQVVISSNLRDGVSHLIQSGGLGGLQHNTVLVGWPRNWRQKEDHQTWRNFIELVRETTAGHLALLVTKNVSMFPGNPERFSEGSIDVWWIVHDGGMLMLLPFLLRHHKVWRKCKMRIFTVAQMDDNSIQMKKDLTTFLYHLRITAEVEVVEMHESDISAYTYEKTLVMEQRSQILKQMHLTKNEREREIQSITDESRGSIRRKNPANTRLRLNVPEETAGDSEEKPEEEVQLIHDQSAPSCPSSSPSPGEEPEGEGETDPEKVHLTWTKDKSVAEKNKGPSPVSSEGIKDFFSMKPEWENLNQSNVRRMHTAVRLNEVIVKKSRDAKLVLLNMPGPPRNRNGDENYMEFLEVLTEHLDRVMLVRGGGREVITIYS
Efflux pump inh: inhibitors of Candida efflux pumps in yeast, primary screen, S. cerevisiae, Nile Red, multiplex | 330,000 tested, 0.44% active | AID 485275, 2010 | inhibition, % at 10 µM | S. cerevisiae Candida pump triplex;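 active = plate passing quality check with inhibition over a set limit, or well fluorescence over plate mean plus 4 SD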;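 note: Nile Red retained in pooled yeast measured as flow cytometry median fluorescence; higher means more Nile Red kept so more efflux inhibition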
H9c2 protect: cardioprotection against H2O2-induced cell death, primary screen, uHTS, H9c2 cells, ATPLite luminescence | H9c2 cardiomyocytes, H2O2 injury protection, 2 h | protection from H2O2 cell death, % at 20 µM | 360,000 tested, 0.63% active;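 active = compounds giving at least 50% protection of heart cells from peroxide-induced death in the single-dose screen, raw or plate-pattern-corrected value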
PHOSPHO1 block: PubChem AID 1565; recombinant PHOSPHO1, absorbance phosphatase assay; Phosphoethanolamine/phosphocholine phosphatase (Homo sapiens), Q8TCT1; 290,000 tested, 1.1% active; inhibition, % at 13.3 µM; in the data active = inhibition above about 60%
Calb FLC: C. albicans growth inhibition with fluconazole, primary screen, CaCi-2 strain, Alamar Blue fluorescence; AID 1979, 2009; growth inhibition, % (test concentration not listed); C. albicans CaCi-2 (fluconazole-resistant clinical isolate) + fluconazole, 48 h; 300,000 tested, 0.57% active;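 active = growth inhibition above about 58% in most replicates, limit read from the data, passing the limit was not always enough; inconclusive = exactly half the replicates above a set limit; inactive = most replicates below a set limit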;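 note: all wells also contain fluconazole at 8 µg/ml as a sub-toxic cotreatment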
KCC2 secondary: KCC2 modulators in sodium-free buffer, confirmation, cell-based, HEK293 KCC2, thallium flux, secondary assay | shares compounds with KCC2 mod | FluoZin2 fluorescence; hits give high values | normalised thallium flux (F/F0 slope) at 10 µM | 3,700 tested, 15% active | AID 1713, 2009;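 active = thallium flux slope above the same plate's solvent-only control mean plus 3 SD; inconclusive = the two replicate wells disagree; inactive = no significant difference from solvent-only control wells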
KCC2 bumet counter: thallium flux persisting under bumetanide in KCC2 cells, confirmation, counter-screen for KCC2 modulator project, cell-based, HEK293 KCC2, FluoZin2, secondary assay 3; shares compounds with KCC2 mod; HEK293-KCC2 + bumetanide/ouabain; hits give high values; normalized thallium flux at 10 µM; 3,700 tested, 49% active; AID 1714, 2009;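 active = thallium entry rate above the same plate's blocked-transporter control wells by more than 3 SD; inconclusive = the two repeat wells disagree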;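 note: raw slope of fluorescence over initial fluorescence between 10 and 20 s after thallium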
KCC2 secondary2: KCC2 modulators without ouabain present, confirmation, cell-based, HEK293 KCC2, thallium flux, FluoZin2, secondary assay 2; normalized thallium flux at 10 µM; shares compounds with KCC2 mod; 3,700 tested, 23% active; thallium flux FluoZin2 fluorescence; actives lie on both sides; F/F0 rise rate, 10–20 s post-thallium;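 active = thallium flux slope more than 3 SD above or below the plate's solvent-only control mean, mostly below; inconclusive = the two repeat wells disagreed; inactive = no significant shift from solvent-only controls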
HEK counter1: thallium flux modulation in parental HEK cells, confirmation, counter-screen for KCC2 modulator project, cell-based, counterscreen 1; 3,700 tested, 46% active; HEK293 parental cells, thallium flux FluoZin2, ouabain; baseline-ratio fluorescence slope, 10–20 s after thallium; thallium flux rate (normalised fluorescence) at 10 µM; shares compounds with KCC2 mod; AID 1716, 2009;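 active = thallium flux rate significantly above the same plate's solvent-only control wells, beyond their mean plus 3 SD; inconclusive = the two replicate wells gave conflicting results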
KCC2 retest ouab: KCC2 inhibitors and activators, ouabain retest, confirmation, HEK-KCC2 cells; 3,700 tested, 48% active; shares compounds with KCC2 mod; raw Tl+ flux slope (below DMSO = inhibition, above = activation) at 10 µM; AID 1717, 2009; HEK293-KCC2, thallium flux FluoZin2 fluorescence; bidirectional: low = inhibitor, high = activator;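 active = thallium flux slope beyond 3 SD from same-plate DMSO control mean in most replicates, usually higher, sometimes lower; inconclusive = repeat tests gave conflicting results; inactive = no significant difference from controls in most replicates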;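 note: slope of initial-normalized fluorescence between seconds 10 and 20 after thallium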
HEK counter2: native HEK Tl+ uptake effects, second counter-screen – HEK cells, counterscreen 2, counter-screen for KCC2 modulator project, confirmation. shares compounds with KCC2 mod. HEK293 parental, thallium flux FluoZin-2 fluorescence slope. thallium flux slope at 10 µM. 3,700 tested, 33% active. AID 1718, 2009;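 active = thallium flux slope above the same plate's solvent-control mean plus 3 SD in both duplicate wells; inconclusive = duplicate wells that disagreed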;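 note: run without ouabain in cells lacking the KCC2 cotransporter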
Hits are given with their value; n = inactive; u = inconclusive; x = no result shown.

SMILES	KCC2 mod	Efflux pump inh	H9c2 protect	PHOSPHO1 block	Calb FLC	KCC2 secondary	KCC2 bumet counter	KCC2 secondary2	HEK counter1	KCC2 retest ouab	HEK counter2
O=C(NC(=S)N1CCN(c2nc(-c3ccccc3)cs2)CC1)c1cccnc1	34	n	n	n	n	0.028	0.11	u	0.041	0.07	0.015
CCN(CC)CCn1nc2c3c(cccc3c1=O)-c1ccccc1-2	n	n	n	n	x	x	x	x	x	x	x
O=C(CSc1nnc(CNC(=O)c2ccccc2)o1)Nc1nccs1	x	n	n	n	x	x	x	x	x	x	x
CC(C)CC(=O)Nc1c2c(nn1-c1ccc(F)cc1)CS(=O)(=O)C2	x	n	n	n	n	x	x	x	x	x	x
Cc1sc2ncnc(SCC(=O)Nc3nc(-c4ccc(F)c(F)c4)cs3)c2c1C	45	n	n	n	n	0.026	0.078	0.046	0.04	0.072	0.022
O=C(Nc1nnc(-c2ccc3c(c2)CCCC3)o1)c1c(F)cccc1F	16	n	n	n	u	0.017	0.047	n	0.02	0.035	0.013
Cn1c(COc2cccc3cccnc23)nnc1SCC(=O)O	n	n	n	n	n	x	x	x	x	x	x
Cc1[nH]c2ccccc2c1/C=C/c1nc2ccccc2c(=O)n1CCO	-4.2	n	n	n	n	n	0.0024	n	n	u	n
CC(C)c1ccc(OCC(=O)NCc2n[nH]c(=O)c3ccccc23)cc1	x	n	n	x	n	x	x	x	x	x	x
COC(=O)c1sccc1NC(=S)OC	4.75	n	n	n	n	u	0.0123	n	0.0161	u	0.0131
COc1ccc(Cn2c(=S)[nH]c3ccccc32)cc1	11	n	n	n	n	n	0.0099	n	0.013	u	0.012
COc1ccc2nc(N3CCCCC3)c(/C=C3\SC(=S)NC3=O)cc2c1	45	n	n	n	n	0.016	0.058	n	0.075	0.045	0.017
CS(=O)(=O)Nc1cccc(-c2cnc3ccccc3n2)c1	x	n	n	n	n	x	x	x	x	x	x
C=CCn1c(SCC(=O)O)nnc1-c1cccc(Cl)c1	n	n	n	n	n	x	x	x	x	x	x
O=C(NCCc1ccccc1)C(=O)NCC1CCCO1 (centres undefined)	x	n	n	n	n	n	0.0082	n	n	n	0.012
O=C1c2ccccc2C(Nc2ccc(S(=O)(=O)N3CCCCCC3)cc2)N1Cc1ccco1 (centres undefined)	-5.5	n	n	n	n	n	n	n	n	0.016	n
O=c1[nH]c2ccccc2c2cn(-c3ccccc3)nc12	x	n	n	n	n	x	x	x	x	x	x
O=C(CC(C(=O)N1CCc2ccccc21)n1ccnc1)N1CCc2ccccc2C1 (centres undefined)	-6.2	n	n	n	n	u	n	0.024	n	u	n
CC(C)[C@H]1C(=O)Nc2ccccc2N1C(=O)N[C@@H](Cc1ccccc1)C(=O)N[C@@H](Cc1ccccc1)C(=O)O	x	n	n	n	n	x	x	x	x	x	x
CCn1c(=O)c2cc(C(=O)N(C)c3ccc(OC)cc3OC)sc2c2ccccc21	n	n	n	n	n	x	x	x	x	x	x
O=C(CSc1nnnn1Cc1ccccc1)Nc1ccc2c(c1)OCCO2	-5.1	n	n	n	n	n	n	u	n	u	n
NC(=O)C1CCCN(S(=O)(=O)c2ccc3ccccc3c2)C1 (centres undefined)	x	n	n	x	n	x	x	x	x	x	x
Cc1nnc(NC(=O)CN2CCN(Cc3ccc(F)cc3Cl)CC2)s1	x	n	n	x	n	x	x	x	x	x	x
NNC(=O)c1ccc2ccccc2n1	25.7	x	n	n	x	n	0.0556	0.0419	0.0381	0.0468	0.023
CCC1S/C(=C(\C#N)C(=O)NCc2ccco2)N(c2ccc(Br)cc2)C1=O (centres undefined)	n	n	n	n	n	x	x	x	x	x	x
SMILES	KCC2 mod	Efflux pump inh	H9c2 protect	PHOSPHO1 block	Calb FLC	KCC2 secondary	KCC2 bumet counter	KCC2 secondary2	HEK counter1	KCC2 retest ouab	HEK counter2
COCCN1C(=O)c2oc3ccccc3c(=O)c2C1c1ccc(C(=O)OC)cc1 (centres undefined)	n	n	n	n	n	x	x	x	x	x	x
CCOc1ccc(NS(=O)(=O)c2ccc3[nH]c(=O)[nH]c3c2)cc1	x	n	n	n	n	x	x	x	x	x	x
Cc1nn(-c2ccccc2)nc1C(=O)c1c(C)[nH]n(-c2ccccc2)c1=O	11	n	n	n	n	0.015	0.029	n	u	0.034	u
Cc1ccc(S(=O)(=O)Nc2ccccc2N2CCCCC2)cc1	x	n	n	x	x	x	x	x	x	x	x
CC(c1nccs1)N(C)C(=O)CCc1nnc(-c2ccc(-c3ccccc3)cc2)o1 (centres undefined)	n	n	n	n	n	x	x	x	x	x	x
CCOC(=O)NC(=S)Nc1ccc(C(C)(C)C)cc1	139	n	n	n	n	0.026	0.085	n	0.065	0.067	0.02
COCCn1c(=S)[nH]c2ccccc21	n	n	n	n	n	x	x	x	x	x	x
CCOC(=O)C1(Cc2ccccc2)CCCN(C2CCCC2)C1 (centres undefined)	n	n	n	n	n	x	x	x	x	x	x
Cc1cccc(C=Nc2ccccc2C(N)=O)c1	-4.7	n	n	n	n	n	n	n	n	n	n
O=S(=O)(/C=C/c1ccccc1)N1CCOCC1	x	n	n	x	n	x	x	x	x	x	x
O=C(NNC(=O)c1ccccn1)c1cccc([N+](=O)[O-])c1	n	n	n	n	n	x	x	x	x	x	x
Cc1cc(CC(C)C)n(-c2nc3ccccc3c(=O)n2OCC(=O)N(C)C)n1	10	n	n	n	n	n	0.026	n	0.024	0.032	0.017
